NALP1 yeast inh: inhibitors of NALP1 inflammasome in yeast; AID 2071; S. cerevisiae NALP1/ASC/caspase-1 growth, X-gal OD620, 72 h; actives 0.61% (n = 280,000); inhibition, % at 10 µM; in the data active means inhibition mostly above about 24%, no sharp cut-off; inactive means mostly below about 32%
tim23-1 inh: tim23-1 yeast growth inhibition; S. cerevisiae tim23-1 growth, BacTiter-Glo luminescence, 24 h; inhibition, % at 20 µM; actives 1.3% (n = 330,000); AID 463212;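 active means growth inhibition of the mutant yeast at or above 50%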;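 further: temperature-sensitive mutant grown at 25 °C; plate controls were DMSO-treated mutant yeast for no effect and medium wells lacking yeast for full effect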
NLRP3 yeast inh: blocks the NALP3 inflammasome reconstituted in yeast; Yeast reconstituted NLRP3/ASC/caspase-1, beta-gal luminescence, 24 h; inhibition, % at 10 µM; actives 0.39% (n = 330,000); AID 2825;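 active means inhibition of 50% or more; inactive means inhibition below 50%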;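 further: plate controls were induced DMSO wells for no effect and uninduced yeast grown without galactose for full effect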
tim10-1 inh: inhibits growth of tim10-1 mutant yeast. S. cerevisiae tim10-1 ts strain growth, BacTiter-Glo, 24 h. actives 2.2% (n = 330,000). inhibition, % at 20 µM;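 active means inhibition of at least 40%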;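 further: mutant grown at 25 °C; 0% = DMSO wells with yeast and 100% = wells holding no yeast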
V-ATPase pH: alters yeast V-ATPase proton transport | actives 0.37% (n = 350,000) | AID 504577 | S. cerevisiae, pHLuorin cytosolic pH fluorescence | response, % at 10 µM; in the data active means response mostly above about 7.3%, no sharp cut-off; inactive means mostly below about 5.4%; further: actives read high
TIM10 inh: inhibits growth of TIM10 yeast strain | inhibition, % at 10 µM | AID 463195 | S. cerevisiae TIM10 strain growth, BacTiter-Glo luminescence, 24 h | actives 1.4% (n = 330,000);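 active means inhibition of 40% or more at the single tested concentration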;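 further: wild-type TIM10 isogenic control strain grown at permissive 25 °C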
tim10-1 conf: confirmation of tim10-1 mutant yeast growth inhibitors. inhibition, % at 20 µM. actives 56% (n = 7,400). AID 463213. S. cerevisiae tim10-1 ts strain growth, BacTiter-Glo, 24 h. shares compounds with tim10-1 inh;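 active means inhibition of yeast growth at or above a set limit in either of two repeat tests at 20 µM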;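 further: tim10-1 mutant grown at permissive 25 °C to find synthetic lethal compounds; 0% = DMSO yeast wells and 100% = medium wells without yeast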
tim10 confirm: TIM10 yeast growth inhibition, confirmed; shares compounds with TIM10 inh; S. cerevisiae tim10 strain growth, BacTiter-Glo luminescence, 24 h; inhibition, % at 10 µM; actives 63% (n = 4,600); AID 463215;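 active means inhibition of yeast growth at or above a set limit in either of two replicates at 10 µM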;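 further: this counterscreen used the strain with wild-type TIM10; 0% = yeast with DMSO and 100% = medium wells lacking yeast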
Numbers without * were called inactive; . = no result shown. This is a sample that favours compounds with a hit; in the whole collection about 4.2% have one here.

SMILES	NALP1 yeast inh	tim23-1 inh	NLRP3 yeast inh	tim10-1 inh	V-ATPase pH	TIM10 inh	tim10-1 conf	tim10 confirm
COc1ccc(-c2cc3nc4n(c(=O)c3s2)CCCCC4)cc1	2.3	35.2	27.2	23.5	4.8	26.9	.	.
COc1cccc(-c2c(C#N)c(N)nc3c2c(=O)nc2sccn23)c1	1.4	1.4	5.2	2.8	.	3.3	.	.
COC(=O)C1(Cc2cc(-c3ccc(Cl)cc3)no2)CCN(C(=O)OC(C)(C)C)CC1	6.8	28.0	11.5	53.8*	-3.9	44.1*	45.0*	39.7*
Cc1ccnn2cc3c(=O)n(C)c(=O)n(C)c3c12	-2.7	41.1	5.6	53.2*	.	72.2*	50.5*	-9.2
O=C1ON(Cc2ccccc2)C(c2ccccc2)N1c1ccccc1 (centres undefined)	.	.	.	.	4.7	.	.	.
C=CCNC(=O)C(C#N)c1nc2ccccc2nc1N1CCN(Cc2ccccc2)CC1 (centres undefined)	-0.6	-2.4	13.5	5.4	-3.2	7.2	.	.
CC(C)(C)c1ccc(C(=O)N2CCC(C(=O)NC3CCCCCC3)CC2)cc1	3.0	23.9	23.1	28.5	-4.3	10.6	.	.
CC1CCN(c2ccccc2NC(=S)NC(=O)c2cccs2)CC1	-0.5	40.8	24.8	48.9*	-0.8	48.2*	33.9*	37.6*
CC(C)c1ccccc1NC(=S)NC(C)c1ccccc1 (centres undefined)	.	40.2	7.5	42.0*	2.8	41.6*	22.8	16.8
Cc1c(C(=O)OCC(=O)N(C)CC(=O)Nc2ccc(F)cc2)oc2ccccc12	.	10.7	4.3	13.0	2.8	-3.1	.	.
O=c1c2sc3nc(N4CCOCC4)c4c(c3c2ncn1C(c1ccccc1)c1ccccc1)CCCC4	.	.	.	.	-2.4	.	.	.
CN(C(=O)CSc1nc2ccccc2c(=O)n1-c1ccccc1Cl)C1CCS(=O)(=O)C1 (centres undefined)	.	6.9	5.8	2.3	-4.2	3.8	.	.
O=C(Oc1ccc(F)cc1C(=O)/C=C/c1cccs1)c1cccc([N+](=O)[O-])c1	7.5	20.8	-7.0	50.8*	5.8	49.9*	39.5*	1.0
COc1cc(CC(=O)OCC(=O)NC2CC2)cc(OC)c1OC	14.5	9.7	9.8	7.6	2.2	-0.2	.	.
O=C(CN1CCN(c2ccc(F)cc2)CC1)Nc1nccs1	3.4	-2.9	6.5	-3.3	-1.0	2.2	.	.
N/C(=N\OC(=O)CC1CCCCC1)c1cccc(Br)c1	1.1	41.0	13.3	62.1*	2.3	73.0*	66.9*	61.9*
COc1ccc(N2CCN(CC(=O)N3c4ccccc4CC3C)CC2)cc1 (centres undefined)	2.2	2.6	9.6	9.8	1.7	2.9	.	.
CCNC(=S)N/N=C/c1cccc(OCc2c(F)cccc2Cl)c1	-2.7	30.9	-3.5	44.3*	-0.7	53.3*	37.0*	41.1*
Cc1cccc(NC(=S)N=Nc2c(O)n(CN3CCOCC3)c3ccccc23)c1C	-14.0	35.2	29.4	58.8*	-4.1	59.3*	35.9*	41.3*
Cc1ccc(C2CC(=O)NC(SCc3ccccc3)=C2C#N)cc1 (centres undefined)	10.3	27.3	17.4	24.3	1.6	21.6	.	.
O=C(c1cccc2ccccc12)n1nnc2ccccc21	.	0.0	-16.6	66.5*	.	58.7*	61.1*	72.7*
O=[N+]([O-])c1ccc(COc2ccc(-c3[nH]ncc3-c3ccccc3)c(O)c2)cc1	19.8	3.8	21.3	17.4	-3.6	5.0	.	.
Cc1ccccc1OCC(=O)Nc1ccc(Cc2ccncc2)cc1	21.7	36.0	22.1	42.0*	2.9	40.5*	40.4*	20.4
N#Cc1cc2c(nc1Cl)CCCC2	24.6	-5.9	-7.1	6.4	5.7	2.3	.	.
O=C(c1ccc(O)cc1)c1ccc(Cl)cc1	9.0	39.5	3.5	40.0	-1.1	-3.9	25.7	.
SMILES	NALP1 yeast inh	tim23-1 inh	NLRP3 yeast inh	tim10-1 inh	V-ATPase pH	TIM10 inh	tim10-1 conf	tim10 confirm
CNc1ccc(/C=C2\CSc3ccccc3C2=O)cc1[N+](=O)[O-]	-31.6	29.3	22.5	44.7*	3.2	46.5*	40.4*	24.9
CCOC(=O)c1cccc(NC(=O)Nc2cc(OC)ccc2OC)c1	-4.2	38.7	22.1	40.8*	-2.4	40.3*	27.6	28.4
N/C(=N\OC(=O)CC1CCCCC1)c1ccc(Cl)cc1	31.5*	25.5	26.4	42.2*	1.0	44.0*	56.8*	34.3*
CC(C)c1ccc(/C=C/C(=O)n2nnc3ccccc32)cc1	3.8	31.4	21.5	55.3*	1.1	49.7*	51.5*	47.5*
Cc1cc(NC(=O)COC(=O)C(Nc2ccc(C(F)(F)F)cc2Cl)C(C)C)no1 (centres undefined)	17.7	42.9	16.3	52.6*	6.6	50.0*	23.2	43.4*
Cn1c(/C=C/c2ccc([N+](=O)[O-])o2)nc2ccccc2c1=O	-55.2	-2.9	13.8	77.0*	2.4	76.8*	58.2*	-19.8
O=C(COc1cccc(C(F)(F)F)c1)Nc1ccc(S(=O)(=O)N2CCCC2)cc1	16.1	40.5	-6.5	50.2*	4.7	68.2*	53.4*	50.6*
COc1ccc(/C=C(\C#N)C(=O)c2cccn2C)cc1	6.5	14.0	17.3	19.7	3.1	11.1	.	.
Cc1cc(/C=C2\SC(=S)N(C)C2=O)c(C)n1-c1ccccc1O	.	-9.8	26.6	-5.6	0.3	21.7	.	.
O=C(/C=C/c1cn(CC(O)CN2CCCCC2)c2ccccc12)c1ccccc1 (centres undefined)	-7.9	.	.	.	-1.7	.	.	.
CCOC(=O)Cn1cc(-c2ccccc2)nn1	-12.9	3.3	3.9	-7.5	-1.6	-0.7	.	.
CC1=Nn2c(nnc2-c2ccccn2)SC1	1.8	3.9	5.1	-1.0	-2.1	-4.2	.	.
COc1ccc(N=NC2=C(O)CC(C)(C)CC2=O)c(OC)c1	3.6	14.1	7.9	20.6	-0.8	3.8	.	.
O=C(N/N=C/c1ccccn1)c1cc([N+](=O)[O-])cc([N+](=O)[O-])c1	9.3	20.0	12.4	42.3*	-0.3	48.4*	11.1	7.9
O=C1/C(=C/c2cccc([N+](=O)[O-])c2)CSc2ccc(Cl)cc21	-20.2	15.0	-6.0	15.3	-0.3	15.4	.	.
COc1ccc(C(C#N)=C2C=CC(=NO)C=C2)cc1	.	44.5	43.2	50.5*	1.7	81.2*	54.5*	90.8*

High-throughput results (PubChem BioAssay)
